Bioassay records as filed in PubChem BioAssay.
RXFP1 antag = qHTS Assay for Antagonists of the Relaxin Receptor RXFP1; 0.59% of 350,000 active; Relaxin receptor 1 (Homo sapiens), Q9HBX9; activity change, negative = inhibition, % at 57.5 µM; HEK293-RXFP1, relaxin-stimulated cAMP HTRF, 30 min; active compounds read low;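 active = activity change of -60% or lower, but not beyond a set lower limit; inconclusive = change between -60% and -40%, or beyond the set limit; inactive = change above -40%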; also: % is scaled to controls: 0 for no effect and ±100 for the full control effect
Target sequence (Q9HBX9 whole entry, looked up): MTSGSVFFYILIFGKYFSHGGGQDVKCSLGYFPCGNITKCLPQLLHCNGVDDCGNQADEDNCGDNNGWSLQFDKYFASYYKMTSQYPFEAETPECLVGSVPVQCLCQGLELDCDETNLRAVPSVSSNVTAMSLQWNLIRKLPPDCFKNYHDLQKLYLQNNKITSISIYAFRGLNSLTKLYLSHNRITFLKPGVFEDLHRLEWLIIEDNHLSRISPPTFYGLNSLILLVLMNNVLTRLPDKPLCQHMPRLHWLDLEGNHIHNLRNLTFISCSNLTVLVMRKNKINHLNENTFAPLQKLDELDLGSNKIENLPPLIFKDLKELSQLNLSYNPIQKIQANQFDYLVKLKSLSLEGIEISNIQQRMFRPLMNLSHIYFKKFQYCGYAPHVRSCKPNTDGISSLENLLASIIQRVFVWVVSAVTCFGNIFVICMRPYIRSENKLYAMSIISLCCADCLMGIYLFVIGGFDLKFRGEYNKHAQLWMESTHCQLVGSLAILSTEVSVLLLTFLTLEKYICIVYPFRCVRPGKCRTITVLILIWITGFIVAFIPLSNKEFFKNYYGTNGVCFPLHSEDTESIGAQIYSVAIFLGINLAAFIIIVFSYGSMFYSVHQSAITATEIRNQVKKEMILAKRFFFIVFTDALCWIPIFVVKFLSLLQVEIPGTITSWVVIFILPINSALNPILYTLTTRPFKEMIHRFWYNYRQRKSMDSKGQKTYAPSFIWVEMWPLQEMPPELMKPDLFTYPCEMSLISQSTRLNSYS
miR-21 act = qHTS Assay for Modulators of miRNAs and/orActivators of miR-21; HeLa miR-21 FLuc reporter, luciferase, 48 h; Potency, µM (series often up to 38.3 µM), for inactives: at the top dose activity change, positive = activation, actives largely listed as activators; 340,000 tested, under 10 active; AID 2288, 2010;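 also: % of control where 0% means no effect; miR-21 action dims this reporter so a rising signal means less miR-21 action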
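HeLa cells stably expressing CMV-driven firefly luciferase with a downstream miR-21 binding sequence, endogenously expressing miR-21, were treated with titrations (up to about 40uM final) for 48 hours at 37 degree Celsius. Luciferase luminescence was read after lysis.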
RXFP1 agonist = qHTS Assay for Agonists of the Relaxin Receptor RXFP1. HEK293T-RXFP1 cAMP TR-FRET, 30 min; response scale: percent of porcine relaxin response, buffer zero. Potency, µM (series often up to 57.5 µM), without a hit: at the top dose activation, hits mostly activators. 0.3% of 370,000 active. AID 2676, 2010; also: potency is read from the fitted curve at half-maximal effect; % is scaled to controls: 0 for no effect and ±100 for the full control effect; nearly all actives have a fitted effect of over 60% in size
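cAMP rise read by TR-FRET after 30 min, 37C compound exposure (up to 58 uM) in RXFP1-transfected HEK293 cells with Ro 20174 present. EC50 from Hill-equation fits, with 29 nM porcine relaxin as 100% and buffer as basal.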
PINK1 expr mod = A Quantitative High throughput Screen to Identify Chemical Modulators of PINK1 Expression | Potency, µM (series often up to 76.6 µM), inactives show top-dose activation (PINK1 increase), usual class: activators | 0.2% of 410,000 active | PINK1 immunofluorescence, high-content cytometry, 24 h; active = well fitted activation curve with a large enough effect; inconclusive = small, poorly fitted or top-dose-only effect; cell line not stated here; also: potency is read from the fitted curve at half-maximal effect; % of control where 0% means no effect; nearly all actives have a fitted effect of over 65% in size
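PINK1 protein level read as immunofluorescence by microplate cytometer in a fixed, stained stable cell line after 24 h exposure to five compound concentrations, with CCCP as control.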
IL2 activator = qHTS of IL-2 Activators. IL-2 activation reporter assay, cell-based qHTS; stimulated with anti-CD3/CD4/CD28 beads; in transgenic mouse T cells. activation, % (series mostly up to about 46 µM). 0.065% of 360,000 active. AID 652025, 2013; in the data active = activation above about 50%; inconclusive = mostly about 30% to 49%; also: 0% is about no effect
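Unstimulated transgenic mouse T cells preincubated 60 min with compound, then stimulated with anti-CD3/anti-CD4-coated beads plus anti-CD28 for 18 h at 37 degrees C. IL-2 response read as EGFP and DsRed fluorescence by plate cytometry.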
TCR activator = Activators of T cell receptors: qHTS campaign. primary human leukocytes, anti-CD3, IL-2 HTRF, 48 h. Potency, µM (top dose mostly 9.22 µM), for inactives: top-dose activation of IL-2 secretion, usual class: activators. 330,000 tested, under 10 active; also: % of control where 0% means no effect
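TCR engagement came from a-CD3 beads alone, with compounds added to primary human leukocytes for 48 hr. Secreted IL-2 bridged europium cryptate- and d2-labelled anti-IL-2 antibodies, giving FRET emission at 665nm after 320nm excitation.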
Starred values were filed as active, the others as inactive; ? = inconclusive; . = no result shown; [ ] = remark or other dose. Compounds with a hit are over-represented: about 0.78% of the library has one in this group of screens. Unless noted, calls follow the shape of the dose curve; as a rule, active = well fitted curve in the direction sought with a large enough effect; inconclusive = small, poorly fitted or top-dose-only effect, or another doubt; inactive = no such curve, though single readings can be large; an effect the other way counts as inactive or inconclusive.

SMILES	RXFP1 antag	miR-21 act	RXFP1 agonist	PINK1 expr mod	IL2 activator	TCR activator
O=C(Nc1onc2c1CCCC2)c1ccccc1	-4	0%	2%	0%	.	.
CCOC(=O)c1sc2nc(C)[nH]c(=S)c2c1C	34	-5%	28µM*	-1%	0	-11%
Cn1c2c(c(=O)n(C)c1=O)C(C(F)(F)F)(C(F)(F)F)N=C(CCC1CCCCC1)N2	-65*	?	1%	?	13	2%[46.1 µM]
Cc1ccc(S(=O)(=O)c2nc(-c3ccco3)oc2N2CCC(C)CC2)cc1	-63*	-4%	-4%	1%	-1	-2%
N#C/C(=C\c1ccc(N2CCOCC2)o1)c1nc2ccccc2[nH]1	10	-26%	0%	14µM*	?	9%
CCCCNC(=O)c1ccc2c(=O)n(CCCOCC)c(=S)[nH]c2c1	-7	0%	11%	.	-1	-1%
CN1/C(=C\C(=O)c2ccco2)C(C)(C)c2ccccc21	-86*	?	0%	-1%[38.3 µM]	-1	3%
CCN1CCN(CCCNC(=O)Cn2c(-c3cccs3)cc3cc(Cl)ccc32)CC1	-69*	-7%	3%	-1%	.	.
COc1ccc(/C=C2/SC(=S)N(CCCC(=O)Nc3ccc(O)cc3)C2=O)cc1OC	-10	-2%	4%	7%	85*	12%
Cc1ccc(C)c(S(=O)(=O)NCc2nc(N3CCCC3)c3cc(Cl)ccc3n2)c1	.	.	.	1%	.	.
COC(=O)c1cn([C@@H]2C[C@@H](C(=O)Nc3cccc(SC)c3)N(C3CCCC3)C2)nn1	.	.	.	1%	.	.
COc1ccc2c(c1)CCc1cnc(-n3ncc(C(=O)NCC(C)(C)CN(C)C)c3C)nc1-2	.	.	.	-1%	.	.
COc1ccc(NC(=O)c2c(NCc3cccc(F)c3)sc3c2CCC3)c(OC)c1	-62*	-9%	1%	1%	.	.
COc1ccccc1NC(=O)CCCc1nnc2n(C)c(=O)c3sccc3n12	11	0%	4.5µM*	3%	1	-1%
COC(=O)[C@@H]1CCCN1Cc1ccc2c(c1)CN(Cc1cccc(Cl)c1)CCO2	.	.	.	0%	.	.
O=C(N/N=C/c1cccc(F)c1)c1c(O)c2ccccc2[nH]c1=O	-2	-1%	0%	2.8µM*	0	13%[46.1 µM]
COc1ccccc1-c1ccnc(-n2ncc(C(=O)N(C)C(C)c3ccon3)c2C2CC2)n1 (stereo not given)	.	.	.	0%	.	.
COc1ccc(O)c(/C=N/NC(=S)NCCc2ccccc2)c1	?	28%	8%	-2%	-5	-1%
CC(=O)NC12CC3CC(C1)CC(C(=O)NCc1ccc(C)cc1)(C3)C2	-68*	1%	-1%	1%	-1	6%
Fc1ccc(-c2cnn3c(-c4ccncc4)ccnc23)cc1	13	-54%	1%	2%	4	1%
CC(C)Oc1ccc(C(=O)NCC2Cc3cc(Cl)cc(-c4ncccn4)c3O2)cc1 (stereo not given)	.	.	.	0%	.	.
Cc1cnc(SCC2CCCO2)nc1C1CCCN(C(=O)c2ccc(S(N)(=O)=O)cc2)C1 (stereo not given)	.	.	.	1%	.	.
CCc1ccc(S(=O)(=O)NCc2nc(N3CCCC3)c3cccc(C)c3n2)cc1	.	.	.	0%	.	.
O=S(=O)(/C(=C\c1ccc(C(F)(F)F)cc1)c1nc2ccccc2[nH]1)c1ccccc1	-77*	.	.	-4%	0	-2%
CCN(CCCNC(=O)c1ccc(Sc2ccc(Cl)cc2)c(NC(C)=O)c1)c1cccc(C)c1	-29	8%	0%	0%	.	.
SMILES	RXFP1 antag	miR-21 act	RXFP1 agonist	PINK1 expr mod	IL2 activator	TCR activator
CC1CCCN(c2nc(-c3cccnc3)nc3scc(-c4ccccc4)c23)C1 (stereo not given)	-11	-22%	3%	28µM*	0	2%[46.1 µM]
N#CC(C#N)=C1C=C2C=C(N3CCOCC3)CCC2CC1 (stereo not given)	-5	5%	5%	16µM*	19	3%
Cc1ncc2c(c1CNS(=O)(=O)N(C)C)CCN(C(=O)c1ccc(-c3ccc(F)cc3)cc1)C2	.	.	.	-1%	.	.
CCOc1cccc2cc(C(=O)NCc3cccnc3)c(=O)oc12	16	-10%	8%	11µM*	0	.
Cc1cccc(C(=O)NCc2nc(-c3cccc(NC(=O)C4CCCN(C)C4)c3)oc2C)n1 (stereo not given)	.	.	.	-1%	.	.
CCOC(=O)C1=C(N)OC2=C(C(=O)CC(C)(C)C2)C1c1ccc(C)s1 (stereo not given)	-62*	-17%	-4%	3%	3	-4%
COc1ccc(/C=C/CN2CCCC(CO)(Cc3cccc(Cl)c3)C2)cc1 (stereo not given)	-69*	-3%	-2%	9%	-2	7%
CN(C)c1ccc(N/C=C/C(=O)c2ccccc2)cc1	-110*	-59%	-3%	9%[38.3 µM]	2	2%
O=[N+]([O-])c1cccc(-c2csc(N/N=C/c3cccc(O)c3)n2)c1	-67*	12%	0%	-1%	3	-8%
CN1/C(=C\C=O)C(C)(C)c2ccccc21	9	-7%	2%	2%	-4	-7%
COc1ccc(OC)c(-c2cc(Cl)c3c(c2)CC(CNC(=O)/C=C/c2ccccn2)O3)c1 (stereo not given)	.	.	.	-1%	.	.
CC(C)(C)Cc1c(-c2ccc(Cl)cc2)nc2ccc(Br)cn12	-3	.	.	32µM*	-3	.
COc1ccc(CN2CCC3(CC2)c2ccccc2[C@@H](NC(=O)c2ccsc2)[C@@H]3OC)cc1O	.	.	.	0%	.	.
COC(=O)C1CCN(Cc2ccc3c(c2)CN(C(=O)c2cc(C)oc2C)CCO3)CC1	.	.	.	0%	.	.
CC(=O)C1=C(c2ccc(Cl)c(Cl)c2)N(C(C)=O)n2c(nnc2-c2ccccc2)S1	-4	0%	1%	2%	.	.
CCCn1c(=O)c(C(=O)N/N=C/c2ccc(F)cc2)c(O)c2ccccc21	-33	-14%	0%	0%	0	-1%
Cc1ccc(O)c(N=CC2=C(O)c3ccccc3C2=O)c1	18	-48%	28µM*	0%	-2	-23%
COc1cccc(C2=C(C(C)=O)Sc3nncn3N2C(C)=O)c1	-18	19%	4%	0%	.	.
Cc1nc2ccccc2c(N)c1C(=O)/C=C/c1ccccc1	-83*	?	-1%	-1%	-4	-5%
O=[N+]([O-])c1ccc(NN=Cc2ccccc2O)nc1	?	.	.	5%	0	2%
COc1ccccc1Oc1nc2c(C)cccn2c(=O)c1/C=C(\C#N)c1nc2ccccc2[nH]1	-6	0%	5%	25µM*	.	.
